“And” between values parts separate entries of the source, which are not always exact repeats. Equal entries are not always repeated. Inconclusive results are not listed. A number with no mark means an inactive call. Calls come from the whole dose curve; as a rule, active = well fitted curve in either direction with a large enough effect (not every such curve was filed as active); inconclusive = small, poorly fitted or top-dose-only effect, or another doubt; inactive = flat fitted curve, though single readings scatter.

These results are taken from PubChem BioAssay (NCATS).
% is set by controls: 0 for no effect and ±100 for the full control effect.

The nature of the first experiment: Stat Signaling Pathway (AID 446). Particulars: ME-180 SIE beta-lactamase reporter, IL-6 stimulated, 5 h; at 7.69 µM (top of the series). The procedure: NCGC Assay Overview: The IL-6/STAT signaling pathway was assayed in ME-180 cervical carcinoma cells by a beta-lactamase reporter gene controlled by a STAT Inducible Element (SIE). This reporter is induced by IL-6 at 40 pM AC50 and inhibited by the pan JAK inhibitor, 2-(1,1-Dimethylethyl)-9-fluoro-3,6-dihydro-7H-benz[h]-imidaz[4,5-f]isoquinolin-7-one, at approximately 10 nM AC50. Plated cells were incubated overnight and on the following day, stimulated with 40 pM IL-6 for 5 hrs. The assay was screened at the AC50 of IL-6 activation to identify both inhibitors and activators of IL-6/STAT signaling.
NCGC Assay Protocol Summary: Cells were trypsinized, washed in assay medium (AM, OPTI MEM with 0.5% fetal bovine serum, 0.1 mM nonessential amino acids, 1 mM sodium pyruvate, 10mM HEPES pH 7.3, 100U/ml penicillin, and 100 ug/ml streptomycin) and suspended at 6 x 10e5/ml in AM. Approximately […] cells in 5 uL/well was dispensed into 1536 well plates and the cells were incubated overnight at 37 C. 23 nL of compound were delivered by a pin tool and 1 uL of IL-6 (40 pM final concentration in AM) was added. After centrifugation at 1000 rpm for less than a minute, plates were incubated at 37C for 5 hrs. One uL of detector mix (LiveBLAzerTM, Invitrogen) was added, the plates incubated at room temperature for 2.5 hrs, and fluorescence intensity at 460 and 530 nm emission was measured at 405 nm excitation by an Envision (Perkin Elmer) or Safire II (Tecan). Data were normalized by GeneData to the controls for AC90 stimulation (300 pM IL-6) and to AC90 inhibition (125 nM Jak inhibitor, 40 pM IL-6 in AM).
Take `OC(CCN1CCCCC1)(c1ccccc1)c1ccccc1`: the activity, negative = inhibition was -4.56%. For `CNCCC=C1c2ccccc2CCc2ccccc21`, the activity, negative = inhibition is -5.09%. Still for that read-out and setting: to `CN(C)CC/C=C1\c2ccccc2Sc2ccc(Cl)cc21` belongs -3.4%.

Still in this experiment, the particulars now being: ME-180 SIE beta-lactamase reporter, IL-6 stimulated, 5 h; at 17.2 µM (top of the series).
Regarding `C[C@H](CCC(=O)O)[C@H]1CC[C@H]2[C@@H]3C(=O)C[C@@H]4CC(=O)CC[C@]4(C)[C@H]3CC(=O)[C@]12C`, the activity, negative = inhibition was 1.08%. The same measure, in the same setting: then `C[C@H](O)C(=O)Nc1c(I)c(C(=O)NC(CO)CO)c(I)c(C(=O)NC(CO)CO)c1I`, with -2.21%. Still for that read-out and setting: to `Nc1nc2ncc(CNc3ccc(C(=O)N[C@@H](CCC(=O)O)C(=O)O)cc3)nc2c(=O)[nH]1` belongs 1.24%.

With `CC(C)(Oc1ccc(Cl)cc1)C(=O)O`, the activity, negative = inhibition was -4.02%. Still for that read-out and setting: to `Oc1cc(O)c2c(c1)O[C@H](c1ccc(O)c(O)c1)[C@H](O)C2` belongs -2.66% and 0.865%; to `CC(=O)OCC(=O)[C@@]12OC(C)(C)O[C@@H]1C[C@H]1[C@@H]3C[C@H](F)C4=CC(=O)C=C[C@]4(C)[C@@]3(F)[C@@H](O)C[C@@]12C`, -3.28%. Same read-out and setting: to `CC(=O)c1ccc2c(c1)N(CCCN1CCC(CCO)CC1)c1ccccc1S2` belongs 9.61%. The same measure, in the same setting: then `OC(CCN1CCCCC1)(c1ccccc1)c1ccccc1`, with 8.93% and 3.51%. For `COc1c2occc2c(OC)c2c(=O)cc(C)oc12`, the activity, negative = inhibition was 7.57% and -1.58%. Still for that read-out and setting: to `Cc1cc(=O)n(-c2ccccc2)n1C` belongs 10.3%; to `CCCn1c(=O)[nH]c(=O)c2[nH]cnc21`, 4.71%; to `C[C@H]1C[C@H]2[C@@H]3CCC4=CC(=O)C=C[C@]4(C)[C@@]3(Cl)[C@@H](O)C[C@]2(C)[C@@]1(O)C(=O)CO`, -1.29%. The same measure, in the same setting: then `O=C(OCCOCCO)c1ccccc1Nc1cccc(C(F)(F)F)c1`, with -10.5%. Same read-out and setting: to `CC(=O)OCC(=O)[C@@]1(O)[C@H](C)C[C@H]2[C@@H]3CCC4=CC(=O)C=C[C@]4(C)[C@@]3(F)[C@@H](O)C[C@@]21C` belongs -9.24%; to `CN(C)CCCOc1nn(Cc2ccccc2)c2ccccc12`, -8.78%. In the case of `CCCC1O[C@@H]2C[C@H]3[C@@H]4CCC5=CC(=O)C=C[C@]5(C)[C@H]4[C@@H](O)C[C@]3(C)[C@]2(C(=O)CO)O1` (stereo not given in full), the activity, negative = inhibition is -3.6%. Same read-out and setting: to `CNCCC=C1c2ccccc2CCc2ccccc21` belongs -1.99% and -5.78%; to `C[C@H]1[C@H](NC(=O)/C(=N/OC(C)(C)C(=O)O)c2csc(N)n2)C(=O)N1S(=O)(=O)O` (stereo in doubt), 8.78%. On the same count and under the same terms, to `CCCCCCCCCCCCCCCC[N+](C)(C)CCN(Cc1ccc(OC)cc1)c1ncccn1` belongs 11.5%; to `C[C@@H](CN(C)C)CN1c2ccccc2Sc2ccccc21`, -7.27%; to `CCN(CCCCOC(=O)c1ccc(OC)c(OC)c1)C(C)Cc1ccc(OC)cc1` (stereo not given), 1.95%. The same measure, in the same setting: then `COc1ccc(CCN2CCC(Nc3nc4ccccc4n3Cc3ccc(F)cc3)CC2)cc1`, with -11% and -15.4%; and `Cc1c(N(C)CS(=O)(=O)O)c(=O)n(-c2ccccc2)n1C`, with -1.51%. As to `CC(CCc1ccccc1)NCC(O)c1ccc(O)c(C(N)=O)c1` (stereo not given), the activity, negative = inhibition was 9.7%. The same measure, in the same setting: then `CC(=O)O[C@]1(C(C)=O)CC[C@H]2[C@@H]3C[C@H](C)C4=CC(=O)CC[C@]4(C)[C@H]3CC[C@@]21C`, with 11.1%; and `c1ccc(-c2ccc(C(c3ccccc3)n3ccnc3)cc2)cc1` (stereo not given), with -24.4%; and `CN(C(=O)CN(CCO)CC(=O)N(C)C(C)(C)Cc1ccccc1)C(C)(C)Cc1ccccc1`, with 5.14%. Take `CCCCC(=O)O[C@]1(C(=O)CO)CC[C@H]2[C@@H]3CCC4=CC(=O)CC[C@]4(C)[C@H]3[C@@H](O)C[C@@]21C`: the activity, negative = inhibition is -12.8%. As to `CN(C)CC/C=C1\c2ccccc2Sc2ccc(Cl)cc21`, the activity, negative = inhibition is -6.29%.

Turning to `CN1CCN(CCCN2c3ccccc3Sc3ccc(S(=O)(=O)N(C)C)cc32)CC1`, the activity, negative = inhibition was 5.77%. The same measure, in the same setting: then `CC(=O)O[C@H]1C[C@@H]2CC[C@@H]3[C@H](CC[C@@]4(C)[C@H]3C[C@H]([N+]3(C)CCCCC3)[C@@H]4OC(C)=O)[C@@]2(C)C[C@@H]1[N+]1(C)CCCCC1`, with 10.1%.

Still in this experiment, the particulars now being: ME-180 (cervical carcinoma) SIE beta-lactamase reporter, IL-6 stimulated, 5 h; at 38 µM (top of the series).
Consider `Oc1cc(O)c2c(c1)O[C@H](c1ccc(O)c(O)c1)[C@H](O)C2`, for which the activity, negative = inhibition was -26.7%. Same read-out and setting: then `CN1CCC[C@@H]1c1cccnc1`, with -4.46%; and `O=C(O)c1cc2cc(Cc3cccnc3)ccc2o1`, with 6.34%; and `CCCn1c(=O)[nH]c(=O)c2[nH]cnc21`, with -5.28%.

For `CNCCC=C1c2ccccc2CCc2ccccc21`, the activity, negative = inhibition is -27.8%. Still for that read-out and setting: then `N[C@@H](Cc1cnc[nH]1)C(=O)O`, with 27.2%.
